HCMV inh – human cytomegalovirus inhibition; activity change, negative = inhibition, % at 57.5 µM; HFF cells, HCMV-luciferase reporter, 72 h; active compounds read low; AID 1259415; actives 4.5% (n = 410,000); in the data active = activity change below about -60%; inconclusive = no clear call, values can overlap the other calls; inactive = above about -39%
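HFF cells seeded 16 h at 37C, treated with compounds, infected with luciferase-reporter HCMV at MOI 1 PFU/cell; luciferase read at 72 h post infection, normalized to buffer-only and Salinomycin controls.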
Marburg entry inh – Marburg virus entry inhibition; Marburg virus pseudotyped entry inhibition, cell reporter; Potency, µM (highest dose often 37.8 µM), without a hit: at the top dose activity change, negative = inhibition, most hits filed as inhibitors; actives 1.8% (n = 300,000); AID 540276; calls by dose curve; tested in HEK293 cells; note: potency is the fitted concentration of half-maximal effect
HCV inhibitor – blocks hepatitis C virus. Huh7.5.1 HCVcc-Cre infection, luciferase reporter, 44 h. Potency, µM (series often up to 41.8 µM), without a hit: top-dose activity change, negative = inhibition, hits mostly inhibitors. actives 3.4% (n = 340,000); active = well fitted inhibition curve with a large enough effect; inconclusive = small, poorly fitted or top-dose-only effect, or another doubt; inactive = no such curve, though single readings can be large or run the other way; note: potency is the fitted concentration of half-maximal effect
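After 44 h co-culture of compound, cells and HCVcc-Cre (~0.5 moi), substrate is added for 15 min at room temperature and luciferase measured over 15 sec. Cells were seeded at 1,000/well and pre-cultured 4 h.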
LASV entry inh – blocks Lassa virus binding to or entry into cells | actives 1.2% (n = 300,000) | Lassa virus pseudotype entry inhibition, cell reporter | Potency, µM (doses to about 37.9 µM), for the others: at the highest dose activity change, negative = inhibition, hits mostly inhibitors; calls by dose curve; tested in HEK293 cells; note: potency is the fitted concentration of half-maximal effect; nearly all actives have a fitted effect of over 50% in size
Vaccinia Venus – vaccinia inhibition (Venus reporter). Vaccinia virus Venus reporter expression, fluorescence. Potency, µM (top dose mostly 36.5 µM), inactives show top-dose activity change, negative = inhibition, usual class: inhibitors. actives 0.46% (n = 330,000); calls by dose curve; tested in A549 cells; note: potency is the fitted concentration of half-maximal effect; nearly all actives have a fitted effect of over 30% in size
VACV mCherry inh – vaccinia inhibition (mCherry reporter); Potency, µM (top dose mostly 36.5 µM), for the others: at the top dose activity change, negative = inhibition, actives largely listed as inhibitors; Vaccinia virus mCherry reporter infection, fluorescence; actives 0.63% (n = 310,000); calls by dose curve; tested in A549 cells; note: potency is the fitted concentration of half-maximal effect; nearly all actives have a fitted effect of over 35% in size
The depositor's hits bear a star; i = inactive; ? = inconclusive; . = no result given; + = active, no number; [ ] = another dose, or the depositor's remark. Hits are enriched below; roughly 7.8% of the tested compounds scored in any of these assays. % is set by controls: 0 for no effect and ±100 for the full control effect.

SMILES	HCMV inh	Marburg entry inh	HCV inhibitor	LASV entry inh	Vaccinia Venus	VACV mCherry inh
Cc1c(Cl)cccc1NC(=O)Cn1c(=O)nc(-c2ccccc2)c2ccccc21	-87*	.	.	-5%[46.1 µM]	-22%	i
O=C(O)CSc1ncnc2sc3c(c12)CCCC3	-31	9%[46.1 µM]	19%	12%	-4%	i
CN(C)c1ccc(C(=O)Nc2cccc(S(=O)(=O)N3CCCC3)c2)cc1	12	.	?	.	.	.
C=CCN1CC[C@]23c4c5ccc(O)c4OC2C(=O)CC[C@@]3(O)C1C5 (stereo partly drawn)	-31	.	2.5µM*	.	-14%	i
O=C(NCCCc1ccccc1)c1c(O)nc2sccn2c1=O	-64*	-9%	-9%	14%	-8%	-18%
CCOCCCNC(=O)c1ccc2c(c1)N=C(CC)c1cc(Br)ccc1S2	-88*	?	-29%	?	?	-21%
CC(C)NC(=O)N1CCC(n2nccc2NC(=O)CCOc2ccccc2)CC1	8	-10%[46.1 µM]	7%	12%[46.1 µM]	-12%	i
Cc1ccc(NC(=O)CCn2c(=O)c3cccn3c3ccccc32)cc1Cl	-1	.	.	?	-12%	-18%
COc1ccc(C2=NS(=O)(=O)N(C)C(C(=O)N3CCc4ccccc4C3)=C2)cc1OC	-28	.	10µM*	.	-7%	-21%
CCOC(=O)c1ccc(N2C(=O)c3n[nH]c(-c4cccs4)c3C2c2cccc(OC)c2)cc1 (stereo not drawn)	-107*	10µM*	.	?	-14%	-10%
O=C(NCCc1ccccc1)c1ccc2c(c1)OCCCO2	-93*	?	10%	?	-9%	-13%
O=C(O)C1(Nc2ccccc2Cl)CCCC1	-20	-3%[46.1 µM]	13%	16%[46.1 µM]	-11%	-3%
COc1ccc(Cl)cc1NC(=O)Cn1c(=O)n(CCC(=O)NCc2ccc3c(c2)OCO3)c(=O)c2ccccc21	-64*	-20%[46.1 µM]	.	-1%[46.1 µM]	-22%	-27%
COc1cccc(NC(=O)Cn2c(=O)c3cccn3c3ccc(F)cc32)c1	-65*	.	.	-1%[46.1 µM]	-3%	-2%
CC(=O)Nc1ccc(S(=O)(=O)NCCSCc2ccc(Cl)cc2Cl)cc1	-67*	?	?	?	?	?
COc1ccc(-c2cn3c(n2)CCC3)cc1	44	-27%	-5%	-24%	-11%	-17%
Cc1cccn2c(=O)c3cc(C(=O)NCCN4CCOCC4)c(=N)n(Cc4ccc(F)cc4)c3nc12	-100*	?	?	5.6µM*	-14%	-4%
CCCCNC(=O)c1cccc(-n2cnc3cccnc32)c1C	0	.	.	-2%[46.1 µM]	-9%	-12%
COc1cc(/C=N\Nc2nncn2N)ccc1OC(C)=O	-8	?	22%	?	20µM*	16µM*
COc1cc2[nH]c(=O)n(CCCCCC(=O)N3CCN(c4cccc(C(F)(F)F)c4)CC3)c(=O)c2cc1OC	-70*	?	.	?	?	?
Cc1nc(-c2ccncc2)sc1C(=O)Nc1ccc(Br)cc1	-72*	?	-7%	3%[46.1 µM]	-2%	-6%
CN(Cc1ccccn1)C(=O)c1cc(COc2ccc(F)c(F)c2)on1	-93*	.	.	.	-17%	-8%
O=C(NCC1Cc2cc(F)cc(-c3cccnc3)c2O1)c1cnn(-c2ccccc2)c1 (stereo not drawn)	.	.	.	.	17%	17%
CC(=O)OC(C=C(C)C)C/C(C)=C/COc1c2ccoc2cc2oc(=O)ccc12 (stereo not drawn)	-16	.	-18%[8.37 µM]	.	?	?
COc1ccc(-c2noc(CSc3nc4ccccc4[nH]3)n2)cc1OC	-60*	-35%[46.1 µM]	.	-17%[46.1 µM]	-12%	-14%
SMILES	HCMV inh	Marburg entry inh	HCV inhibitor	LASV entry inh	Vaccinia Venus	VACV mCherry inh
CN(Cc1ccc(OCC(O)CN2CCCCC2)cc1)Cc1ccnc2ccccc12 (stereo not drawn)	-66*	.	5.6µM*	.	?	?
Cc1ccc(-n2cc(CNCCCn3cccn3)c(-c3cccc(C)c3)n2)cc1	-38	?	-2%	?	-28%	-20%
O=C(Cc1ccccc1)N1CCc2[nH]nc(-c3ccccc3)c2C1	-9	?	-8%	11µM*	-21%	-28%
Cc1c(C(=O)N(C)C2CCOC2)sc2ncnc(NCC3(c4ccccc4)CCOCC3)c12 (stereo not drawn)	.	.	.	.	-2%	-1%
CCCn1nc(NC(=O)c2cccs2)c2cc3cc(C)ccc3nc21	25	1%[46.1 µM]	22µM*	?	-24%[7.34 µM]	-21%[7.34 µM]
Cc1nnc2n(c1=O)C(CS(=O)(=O)c1ccccc1)CS2 (stereo not drawn)	49	-16%	-17%	8%	.	.
CC12CCC(=O)N1C(C(=O)Nc1ccccc1N1CCOCC1)CS2 (stereo not drawn)	2	?	-5%	-6%	-3%	-14%
COc1cc(NC(=O)CSc2nnc3c4ccccc4n(C)c3n2)cc(OC)c1OC	.	.	.	.	-5%	?
COC(=O)c1cc(CNC(=O)c2ccccn2)cc(NC(=O)c2ccccc2OC)c1	.	.	.	.	40%	15%
O=C(Nc1ccc(Cl)cn1)c1ccc(Oc2ccccc2)cc1	39	?	?	?	-25%	i
CC(C)(C)n1nnnc1C(c1cccnc1)N(Cc1ccccc1)Cc1cccs1 (stereo not drawn)	-85*	?	?	?	-19%	-31%
O=C(Nc1ccc(Br)cc1)c1ccc(F)c(S(=O)(=O)N2CCN(c3ccccn3)CC2)c1	-89*	?	7.1µM*	?	-30%	-11%
CCOC(=O)c1sc(SC)c2c1CCC/C2=N/OC	3	14%	?	2%	6%	-12%
CCCN(C(=O)c1cc2c(=O)[nH]c3ccc(C)cc3c2s1)c1ccc(CC)cc1	-5	13%[46.1 µM]	.	.	1%	-15%
Cc1cc(C)nc(N(C#N)Cc2ccc([N+](=O)[O-])cc2)n1	-3	-5%[46.1 µM]	0%	-17%[46.1 µM]	-9%	-4%
COc1cc(OC)c(OC)cc1CN1CCCC(n2cc(C(=O)N3CCCCC3)nn2)C1 (stereo not drawn)	.	.	.	.	-4%	-21%
Oc1ccc2c(c1)[C@H]1CCC[C@]1(N1CCOCC1)O2	.	22%	.	.	.	.
COc1ccc(C(=O)O/N=C(\N)c2ccccc2)cc1	54	?	-2%	?	-7%	-14%
COc1cccc(NC(=O)CSC2=C(C#N)[C@H](c3ccco3)C3=C(CCCC3=O)N2)c1	.	-7%	.	.	.	.
O=C(N/N=C/c1c[nH]c2ccccc12)c1[nH]c2ccc(Br)cc2c1-c1ccccc1	-86*	?	-26%	?	.	.
COc1cc(SC)ccc1C(=O)N1CCN(c2ccc(O)cc2)CC1	-14	.	-12%	.	.	.
